Compound activity deposited in PubChem BioAssay by several laboratories.
Shown are actives, neighbours in structure and some others; about 3.1% of the full set was active somewhere.
Mtb FBA inh = Mtb FBA enzyme inhibitors, primary screen, biochemical, fluorescence, strain H37Rv | Fructose-bisphosphate aldolase (Mycobacterium tuberculosis (strain ATCC 25618 / H37Rv)), … | purified M. tuberculosis FBA, fluorescence read-out | inhibition, % at 1 µM | 360,000 tested, 2.3% active | AID 588726, 2011; in the data active = inhibition above about 27%
Target sequence (P9WQA3 whole entry, looked up): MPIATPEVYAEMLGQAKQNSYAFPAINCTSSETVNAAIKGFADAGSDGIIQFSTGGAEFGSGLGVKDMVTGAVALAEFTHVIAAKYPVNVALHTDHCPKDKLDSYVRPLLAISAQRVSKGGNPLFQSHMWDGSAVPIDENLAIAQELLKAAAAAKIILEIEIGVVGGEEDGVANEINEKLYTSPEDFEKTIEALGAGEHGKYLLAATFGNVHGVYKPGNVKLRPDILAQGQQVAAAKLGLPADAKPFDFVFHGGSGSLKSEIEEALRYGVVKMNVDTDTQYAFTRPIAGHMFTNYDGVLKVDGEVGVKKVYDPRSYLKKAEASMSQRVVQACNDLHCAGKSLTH
BioA inh = M. tuberculosis BioA enzyme inhibitors, primary screen, biochemical, plate reader, single point, HTS. AID 602481, 2012. inhibition, % at 9.99 µM. purified M. tuberculosis BioA enzyme. 360,000 tested, 0.096% active. 7,8-diaminopelargonic acid synthase BioA (Mycobacterium tuberculosis); in the data active = inhibition above about 40%
SARS 3CLpro inh = SARS-CoV 3CLpro protease inhibitors, primary screen, biochemical, quenched FRET; Replicase polyprotein 1ab (Severe acute respiratory syndrome coronavirus), P0C6X7; recombinant SARS-CoV 3CLpro, quenched FRET peptide cleavage; inhibition, % at 6 µM; 290,000 tested, 0.14% active; AID 1706, 2009; in the data active = inhibition above about 12%
GDH-TPI inh = GDH-TPI coupling enzyme inhibitors, primary screen, artefact control for M. tuberculosis FBA inhibitor project, biochemical, absorbance, full deck | GDH-TPI coupled enzyme counterscreen, NADH absorbance | inhibition, % at 4.8 µM | 360,000 tested, 1.2% active | AID 588335, 2011; in the data active = inhibition above about 30%
FadD28 binding = inhibitors of FadD28 bisubstrate probe binding, primary screen, biochemical, fluorescence polarization, single point | Mycobacterium tuberculosis FadD28 fatty-acid-AMP ligase | inhibition, % at 12.5 µM | 360,000 tested, 0.22% active; in the data active = inhibition above about 8.5%, passing the limit was not always enough
Numbers stand for hits; – = inactive; · = not tested or not shown; + = active, no number.

SMILES	Mtb FBA inh	BioA inh	SARS 3CLpro inh	GDH-TPI inh	FadD28 binding
CC(C)(O)C1Cc2cc(/C=C/C(=O)O)c(O)cc2O1 (configuration not stated)	–	·	–	–	–
CNc1cnc(-c2ccc(O)c(OC)c2)cn1	–	–	·	–	–
O=C(O)C[C@H]1C[C@@H]2c3cc(NC(=O)c4cccnc4)ccc3O[C@@H]2[C@H](CO)O1	·	–	·	·	·
COc1ccc(C(=O)N2C[C@@H]3[C@H](c4ccccc42)[C@H](CO)N3Cc2ccc(Cl)cc2)cc1	·	–	·	·	·
CC(C)C(=O)N1N=C(c2ccc(NS(C)(=O)=O)cc2)CC1c1cccs1 (configuration not stated)	+	–	–	–	–
CCCc1c(C)c2ccc(OCC(C)=O)cc2oc1=O	124.1	–	–	–	–
O=C(Nc1ncc2c(n1)-c1ccccc1CC2)C1CC1	–	·	–	–	–
C[C@@H]1CN([C@@H](C)CO)C(=O)c2cccc(NC(=O)Nc3cccc4ccccc34)c2O[C@H]1CN(C)C(=O)Nc1cccc2ccccc12	·	–	·	·	·
CCCC(=O)Nc1ccc2c(c1)C(=O)N(C)C[C@@H](OC)[C@H](C)CN(C(=O)Cc1ccccn1)[C@H](C)CO2	·	–	·	·	·
Cc1cc(C(F)(F)F)c(C#N)c(=O)[nH]1	137	–	–	–	–
CCOC(=O)N1c2ccccc2Sc2ccccc21	–	·	–	–	–
Cc1ccc(S(=O)(=O)c2cc3c(=O)n4ccccc4nc3n(C)c2=N)cc1C	–	–	–	–	–
c1ccc2c(c1)NC1(CCCC1)n1c-2nc2ccccc21	+	–	–	–	–
C(=N\Nc1cc(N2CCCCC2)ncn1)/c1ccco1	–	–	–	42	–
Cc1ccc(/C=C(\C#N)C(=O)NCC2CCCO2)o1 (configuration not stated)	–	–	–	–	–
COc1ccccc1NC(=O)N[C@@H]1CC[C@H](CCNC(=O)Cc2ccccn2)O[C@H]1CO	·	–	·	·	·
COc1ccc(-c2cc(C(F)(F)F)c(C#N)c(=O)[nH]2)cc1	+	–	–	–	–
Cc1cc(=O)oc2cc3c(cc12)OCCN3	+	–	–	–	–
CC(=O)Nc1ccc(NS(=O)(=O)c2cc(Cl)ccc2Cl)cc1	–	–	–	–	–
CC(C)CCNC(=O)COc1ccc2c3c(c(=O)oc2c1)CCC3	–	·	–	–	–
COc1ccc(CNc2oc(-c3cccc4ccccc34)nc2P(=O)(OC)OC)cc1	+	–	–	–	–
CNc1ccc(Cl)cc1C(N)=O	113.2	–	–	–	–
N#Cc1cccc(-c2ccc3c(c2)[C@H]2[C@H](CCN2C(=O)CN2CCOCC2)[C@H](CO)N3)c1	·	–	·	·	·
CN(C)CCNC(=O)c1cccc(-c2cnc3c(NC=O)cc(-c4cc(F)c(F)c(F)c4)cn23)c1	–	–	·	–	–
COc1ccc(-c2cc3ccc(OCc4nn[nH]n4)cc3oc2=O)cc1OC	–	–	–	42	–
SMILES	Mtb FBA inh	BioA inh	SARS 3CLpro inh	GDH-TPI inh	FadD28 binding
COc1ccc(NC(=O)Nc2ccc3c(c2)C(=O)N([C@@H](C)CO)C[C@@H](C)[C@@H](CN(C)C(=O)Nc2ccc(C(F)(F)F)cc2)O3)cc1	·	–	·	·	·
Cc1ccc(S(=O)(=O)N(C)C[C@@H]2Oc3c(NC(=O)c4nc5ccccc5s4)cccc3C(=O)N([C@@H](C)CO)C[C@@H]2C)cc1	·	–	·	·	·
COc1ccc(-c2cc3ccc(O)cc3oc2=O)cc1	+	–	–	–	–
CCCn1c(=N)c(C#N)cc2c(=O)n3cccc(C)c3nc21	·	·	–	·	·
CCOc1ccc(-c2nc(C#N)c(NCC(C)C)o2)cc1	156	–	–	–	–
COc1ccc(-c2cc(-c3ccco3)[nH]c(=O)c2C#N)cc1	123	–	–	–	–
Cc1ccc(S(=O)(=O)Nc2cccc3c2O[C@@H](CN(C)CC2CC2)[C@H](C)CN([C@H](C)CO)C3=O)cc1	·	–	·	·	·
CCOc1ccc(N=c2cc(-c3ccc(OC)cc3)oc3ccccc23)cc1	–	–	–	–	–
CCCCc1cc(=O)oc2cc(C)cc(OCC(=O)N3CCC(C(=O)O)CC3)c12	124	–	–	–	–
Oc1ccc(C[C@H]2CNC(=S)N2CC2CCCN2C[C@H](Cc2ccccc2)N2C[C@H](Cc3ccc(O)cc3)N(CCc3ccccc3)C2=S)cc1 (some centres not stated)	–	–	·	34	–
COCCNC(=O)c1cc2cc3ccc(OC)cc3nc2o1	+	–	–	–	–
COCc1cc(C)n(CC(=O)Nc2ccc(Cl)cc2Cl)c(=O)c1C#N	121.6	–	–	–	–
O=C(c1ccccc1)c1ccc(N2CCCC2)cc1	–	–	–	–	–
Cc1ccc(S(=O)(=O)Nc2ccc3c(c2)C(=O)N([C@@H](C)CO)C[C@H](C)[C@H](CN(C)S(=O)(=O)c2c(C)noc2C)OCCCC[C@@H](C)O3)cc1	·	–	·	·	·
COc1cc(/C=C(\C#N)c2nc3ccc(C)cc3[nH]2)c([N+](=O)[O-])cc1OC	–	–	–	33	–
COc1ccc(CN(C)C[C@H]2Oc3c(NS(=O)(=O)c4c(C)noc4C)cccc3C(=O)N([C@H](C)CO)C[C@H]2C)cc1	·	–	·	·	·
CCOC(=O)c1cc2c(=O)n3ccccc3nc2n(CC2CCCO2)c1=NC(=O)/C=C/c1ccccc1 (configuration not stated)	+	·	–	–	–
COc1ccc2nc(-c3cccc(N)c3)[nH]c2c1	177	–	–	–	–
NS(=O)(=O)c1ccc(NC(=O)/C=C/c2ccc3c(c2)OCO3)cc1	–	·	–	36	–
CCOc1ccc(-c2cc(C(=O)N3CCC4(CC3)OCCO4)c3ccccc3n2)cc1	–	·	·	–	–
Nc1nc(-c2ccccc2)c(-c2ccccc2)o1	–	–	–	–	–
C=CCNc1oc(-c2ccc(OCC)cc2)nc1C#N	129	–	–	–	–
N#C/C(=C(/O)CSc1n[nH]c(N)n1)c1nc2ccccc2[nH]1	–	·	–	32	–
CCOC(=O)c1cnc2c([N+](=O)[O-])cnn2c1C	–	–	–	37	–
O=c1c2c(nc(NCCO)n1CC1CCCCC1)-c1ccccc1CC21CCCC1	43	–	–	–	–
Cc1ccccc1-c1ccc2c(c1)O[C@H](CN(C)C(=O)Nc1ccc(F)cc1)[C@@H](C)CN([C@H](C)CO)S2(=O)=O	·	–	·	·	·
C/C(=N\NP(=S)(c1ccccc1)c1ccccc1)c1ccc(O)cc1O	–	–	–	32.5	–
CCC(=O)N(C)C[C@@H]1Oc2cc(/C=C/c3ccccc3)ccc2S(=O)(=O)N([C@H](C)CO)C[C@@H]1C	·	–	·	·	·
CC12CCCC(=O)C1CCC(=Cc1ccco1)C2=O (configuration not stated)	–	–	·	31.6	–
CCc1ccccc1NC(=O)c1cccc(NC(=O)/C=C/c2ccco2)c1	–	–	–	44	–
